Results reported in PubChem BioAssay.
Where “and” joins values, the source holds several entries; their conditions need not be identical. Identical values can stand only once. For some assays here: Entries with a potency or affinity are not part of this list.

Legend:
[1] = polyglutamine-triggered caspase-3 activation inhibitors, cell-based (AID 1583); details: polyglutamine-induced caspase-3 activation, cell assay; stronger effect = higher value;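 tested at 10 µM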
[2] = suppressors of polyQ aggregation in yeast, 75Q-TubU reporter (AID 1593); details: Yeast 75Q polyglutamine aggregation reporter
[3] = rescue of polyQ-huntingtin neuronal dysfunction in worms, whole organism, C. elegans mechanosensory neurons, N-terminal huntingtin (AID 1599); details: touch response, stronger effect = higher value
[4] = inhibitors of mitochondrial cytochrome c release, biochemical, purified mitochondria (AID 1603); details: stronger effect = lower value;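 also: mouse liver mitochondria challenged with calcium chloride; signal normalized to the plate average as 100%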
[5] = inhibitors of polyQ protein aggregation (AID 1604); details: polyglutamine-induced protein aggregation inhibition assay; stronger effect = higher value; tested at 2.5 µM

Row | SMILES | inhibition [1] | score [2] | rescue above control [3] | cytochrome c release ratio [4] | inhibition of aggregation [5]
1 | CO[C@@H]1[C@@H](OC(N)=O)[C@@H](O)[C@H](Oc2ccc3c(O)c(NC(=O)c4ccc(O)c(CC=C(C)C)c4)c(=O)oc3c2C)OC1(C)C | -0.61% | 1.59 | -8.05 | 0.96 | -73.2%
2 | CNC[C@H](O)c1cccc(O)c1 | -27.4% | 1.21 | -6.19 | 0.84 | 47.4%
3 | CC1=C(C(=O)O)N2C(=O)[C@@H](NC(=O)[C@H](N)C3=CCC=CC3)[C@H]2SC1 | -6.99% | 1.49 | 19 | 0.86 | 74.7%
4 | OCc1ccccc1O | -8.47% | 1.17 | 12.8 | 0.81 | 67.8%
5 | Cc1cc(=O)n(-c2ccccc2)n1C | 22% | 1.07 | 2.73 | 1.13 | 22.2%
6 | COc1ccc(CN(CCN(C)C)c2ncccn2)cc1 | 10.6% | 1.36 | 1.69 | 1.27 | 22.2%
7 | CN1CCCN=C1COC(=O)C(O)(c1ccccc1)C1CCCCC1 (stereo not given) | 21.6% | 1.24 | 4.84 | 0.8 | 60.8%
8 | COc1ccc(C(=O)c2ccccc2)c(O)c1 | 16.9% | 0.23 | 9.82 | 1.17 | 35%
9 | CC(=O)N[C@@H](CS)C(=O)O | -21.7% | 1.46 | -1.36 | 1.05 | 79.6%
10 | CCCCCCc1ccc(O)cc1O | 8.69% | 0 | -4.19 | 0.54 | 56.7%
11 | C[N+](C)(C)CCCCCC[N+](C)(C)C | 1.59% | 1.14 | -10.3 | 0.92 | 72.2%
12 | COc1cc(NS(=O)(=O)c2ccc(N)cc2)nc(OC)n1 | 1.07% | 1.14 | -2.33 | 0.86 | 67.5%
13 | CN(C)CCCN1c2ccccc2Sc2ccccc21 | -14.3% | 1.56 | 23.4 | 1.27 | 23.9%
14 | CCn1cc(C(=O)O)c(=O)c2cnc(N3CCNCC3)nc21 | -5.14% | 1.35 | 5.83 | 0.98 | 72.4%
15 | CC(C)(C)CC(C)(C)c1ccc(O)c(Cc2ccc(Cl)cc2Cl)c1 | 42% | -0.61 | -2.34 | 0.8 | 71.9%
16 | NC(=O)NO | -0.33% | 1.4 | -1.6 | 0.82 | 85.9%
17 | CCCCCC(C)N (stereo not given) | -8.68% | 1.2 | 1.21 | 1.02 | -9.09%

Row | SMILES | inhibition [1] | score [2] | rescue above control [3] | cytochrome c release ratio [4] | inhibition of aggregation [5]
18 | O=C(OCc1ccccc1)c1ccccc1 | 4.26% | 0.45 | 0.5 | 1.04 | 74%
19 | NC(=O)c1ncn([C@@H]2O[C@H](CO)[C@@H](O)[C@H]2O)c1O | 7.18% | 1.36 | -8.77 | 0.91 | 49%
20 | Cc1cccc(N(C)C(=S)Oc2ccc3ccccc3c2)c1 | -3.4% | -1.43 | -1.37 | 0.96 | 57.4%
21 | Cc1cc(C2CCCCC2)n(O)c(=O)c1 | 60.9% | 0.13 | 6.29 | 0.91 | 72.2%
22 | Nc1c2c(nc3ccccc13)CCCC2O (stereo not given) | 19.1% | 1.04 | -4.39 | 0.96 | 59.1%
23 | NC(=O)c1ccc([N+](=O)[O-])cc1Cl | 5.22% | 1.24 | 31.2 | 1.06 | 82.5%
24 | COc1ccc(CCN(C)CCCC(C#N)(c2ccc(OC)c(OC)c2)C(C)C)cc1OC (stereo not given) | 15.1% | 1.28 | 2.45 | 0.62 | 62.8%
25 | CC(=O)Nc1ccc(S(=O)(=O)Nc2ccc([N+](=O)[O-])cc2)cc1 | 15.7% | 1.4 | -10.3 | 1.02 | 15.7%
26 | Cc1c(NC(C)C)c(=O)n(-c2ccccc2)n1C | 6.61% | 1.54 | -6.83 | 1.16 | 13.7%
27 | O=C(N[C@H](CO)[C@H](O)c1ccc([N+](=O)[O-])cc1)C(Cl)Cl | -3.82% | 1 | -3.71 | 0.72 | 55%
28 | NC[C@H](O)c1ccc(O)c(O)c1 | 10.9% | 1.61 | -5.19 | 1.03 | 44.7%
29 | CC1(C)S[C@@H]2[C@H](NC(=O)[C@H](N)c3ccccc3)C(=O)N2[C@H]1C(=O)O | 14.1% | 1.62 | -3.83 | 1.35 | 80.3%
30 | CN(C)C(=O)Oc1cccc([N+](C)(C)C)c1 | 15.7% and 16.9% | 1.16 and 1.39 | 10.4 and -12.8 | 0.9 and 1.01 | 74.6% and 38%
31 | O=C(O)c1ccccc1OP(=O)(O)O | 6.6% | 0.8 | -8.86 | 1.13 | 61%
32 | Cc1cc(=O)[nH]c(=S)[nH]1 | -32.8% | 1.08 | -4.23 | 0.82 | 69.4%
33 | O=C(O)CCCCCCCC(=O)O | -26.7% | 1.02 | 10.4 | 1.16 | 79.6%
34 | CC1=C(C(=O)O)N2C(=O)[C@@H](NC(=O)[C@H](N)c3ccc(O)cc3)[C@H]2SC1 | -20.4% | 1.38 | 2.74 | 0.96 | 74.6%
